Consider 87 compounds from PubChem BioAssay AID602440 (Sanford-Burnham Center for Chemical Genomics, 2012).

Molecules are shown by their SMILES. Out of some 360,000 compounds screened, about 2,300 (0.64%) were called active. Cut-off read from the data, not from the text of the source: active = inhibition mostly above about 40% (no sharp cut-off); inactive = mostly below about 27%. Only a selection was taken, and actives are over-represented in it overall.

Chain of Sentrin-specific protease 8 (Homo sapiens) (Q96LD8 whole entry, looked up): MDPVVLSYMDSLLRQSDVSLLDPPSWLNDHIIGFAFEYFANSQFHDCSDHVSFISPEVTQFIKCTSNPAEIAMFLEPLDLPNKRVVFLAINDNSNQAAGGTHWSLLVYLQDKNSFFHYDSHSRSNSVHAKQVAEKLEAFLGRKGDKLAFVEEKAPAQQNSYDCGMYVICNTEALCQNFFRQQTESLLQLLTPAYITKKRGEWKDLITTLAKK

The assay addresses Sentrin-specific protease 8 (Homo sapiens) (UniProt Q96LD8). Description: blockers of SENP8 deneddylase activity – biochemical, fluorescence, Nedd8 protein substrate, uHTS, primary screen (AID 602440). To be noted: recombinant SENP8, Nedd8 substrate fluorescence; at 20 µM; hits give high values.
One may read the inhibition as the drop in the measured response relative to a control, in per cent. Turning to `O=C(O)CN1C(=O)CC(Cc2ccccc2)C1=O` (configuration not stated), the inhibition is 3.4% (inactive).
Take `COc1ccc(S(=O)(=O)n2cnc3ccccc32)c(C)c1`: the inhibition was 12.5% (inactive).
The result for `COc1cc(OC)cc(C(=O)NCC(=O)OCc2csc(-c3ccccc3)n2)c1` reads 15.3% (inactive); that for `COc1ccc(C(=O)NC(=S)N2CCNC(=O)C2CC(=O)OC(C)C)cc1` (configuration not stated), -6.1% (inactive); that for `CCN(CC)S(=O)(=O)c1ccc2c3c(cccc13)C(=O)S2`, -49.2% (inactive).
As for `COC(=O)CCCC1=CC2=CC(=O)C(C)(OC(=O)c3cccs3)C(=O)C2=CN1CC(C)C` (configuration not stated), the inhibition is 40.8% (active).
The figure for `CC(=O)Nc1ccc(OCCC[n+]2cccc(C(=O)[O-])c2)cc1` is 7.7% (inactive); for `CCn1c(=O)cc(SCC(=O)NCCC2=CCCCC2)c2ccccc21` it is -40.2% (inactive); for `COc1ccc(C2(C)NC(=O)N(CC(=O)c3ccc4c(c3)OCO4)C2=O)cc1` (configuration not stated) it is -8.5% (inactive).
The figure for `CN1/C(=c2/s/c(=C3/C(=O)N(c4ccccc4)NC3=Nc3ccccc3)n(C)c2=O)C(C)(C)c2ccccc21` is 54.8% (active); for `CCN(CC)c1ccc(S(=O)(=O)N2CCCCC2)cc1NC(=O)C1=COCCO1` it is 5.2% (inactive); for `COc1ccc(NC(=O)N2CCCC(c3nc(-c4ccc(F)cc4)no3)C2)cc1` (configuration not stated) it is 9.6% (inactive).
The result for `O=C(Nc1ccc(C(=O)O)c(O)c1)c1ccccc1` reads 43.3% (active); that for `CCN(CC)S(=O)(=O)c1ccc(N2CCOCC2)c(NC(=O)C2CSC3(C)CCC(=O)N23)c1` (configuration not stated), -11.2% (inactive).
Take `Cc1cc(C)n2nc(C(=O)OCC(=O)N(C)CC(=O)Nc3ccc(F)cc3)nc2n1`: the inhibition was 3.2% (inactive).
The figure for `CCOC(=O)c1ccc(N2C(=O)CC(N3CCN(C(=O)c4ccccc4)CC3)C2=O)cc1` (configuration not stated) is 2.8% (inactive); for `Cc1ccc(C(=O)c2ccc(N3CCN(C)CC3)c([N+](=O)[O-])c2)cc1` it is 47.4% (active); for `CC(C)C(NC(=O)c1c(F)cccc1F)C(=O)NCc1ccncc1` (configuration not stated) it is -7.7% (inactive).
In the case of `Nc1nnn(CC(=O)N/N=C/c2ccccc2)n1`, the inhibition was -8.5% (inactive).
Consider `CC(C)CC[n+]1ccn(C2=C([O-])c3ccccc3C(=O)/C2=N\S(=O)(=O)c2ccccc2)c1`, for which the inhibition is 54% (active).
The figure for `CCn1c(CNC(=O)c2cc(OC)c(OC)c(OC)c2)cc2cc(C)ccc21` is -19.2% (inactive); for `CC(=O)c1ccc(OCC(=O)N(C)C2CCS(=O)(=O)C2)cc1` (configuration not stated) it is 18.3% (inactive).
As to `COC(=O)c1ccc2c(=O)n(CCN3CCOCC3)c(SCC(=O)Nc3cccc(OC)c3)nc2c1`, the inhibition is 14.9% (inactive).
In the case of `CC1(C)CC(=O)C(N=Nc2c(F)cccc2F)=C(O)C1`, the inhibition was 24.6% (inactive).
The figure for `O=[N+]([O-])c1ccc(N2CCN(c3ccc(O)cc3)CC2)c(Cl)c1` is 26.5% (inactive).
Turning to `O=C(NC(=S)N1CCc2ccccc21)c1ccco1`, the inhibition is 11.3% (inactive).
The figure for `COc1ccc(NC(=O)CCNS(=O)(=O)c2ccc3c(c2)c(=O)n(C)c(=O)n3C)cc1OC` is 9.5% (inactive).
The result for `Cc1nc(SCC(=O)c2ccccc2)c([N+](=O)[O-])[nH]1` reads 41.9% (active).
On to `CCCCNS(=O)(=O)CCNCc1ccccc1OC`, for which the inhibition was 5.2% (inactive).
Consider `Cc1ccccc1N1CCN(S(=O)(=O)c2ccc3ccccc3c2)CC1`, for which the inhibition was 12.3% (inactive).
The result for `CC(=O)NS(=O)(=O)c1ccccc1` reads 0.5% (inactive); that for `CCC(C)NC(=O)c1ccc(NC(=O)CC2SC(N3CCCCC3)=NC2=O)cc1` (configuration not stated), 0.4% (inactive).
The figure for `O=[N+]([O-])c1ccccc1NCc1ccccc1Cl` is 46.6% (active).
With `Cn1nc(C(F)(F)F)cc1-c1ccc(/C=C(\C#N)C(=O)c2cccc(C(F)(F)F)c2)s1`, the inhibition is -159% (inactive).
For the compound `COc1cc(NC(=O)COC(=O)c2ccc([N+](=O)[O-])s2)cc(OC)c1OC`, the inhibition is 26.8% (inactive).
For `CCn1c(O)c(N=NC(=O)c2cccc(S(=O)(=O)N3CCCCC3)c2)c2ccccc21`, the inhibition was 28% (inactive).
Take `CCn1cc(C(=O)NCC(=O)NC(C)(C)CO)c(=O)c2cc3c(cc21)OCO3`: the inhibition is -75.3% (inactive).
The result for `COc1cc(/C=C/CO)cc(OC)c1O[C@@H]1O[C@H](CO)[C@@H](O)[C@H](O)[C@H]1O` reads -20.9% (inactive); that for `COC(=O)c1cc(NC2c3ccccc3C(=O)N2c2ccc(Cl)cn2)cc(C(=O)OC)c1` (configuration not stated), -28% (inactive); that for `COc1ccc(NS(=O)(=O)c2cc(NC(=O)CC(=O)c3ccc([N+](=O)[O-])cc3)ccc2C)cc1`, 6.3% (inactive).
The result for `COc1ccc2c(c1)C(C)=CC(C)(C)N2C(=O)Nc1ccccc1` reads -486% (inactive); that for `CN(C)C(=O)c1ccc(NC(=O)c2ccccc2-c2ccccc2)cc1`, 4.2% (inactive).
Take `CCOC(=O)c1c(CC(C)C)csc1/N=C/C1=C(O)CCCC1=O`: the inhibition was -55.6% (inactive).
On to `Cc1ccc(C(=O)N2CC(=O)Nc3ccc(F)cc3C2c2ccc(F)cc2)cc1` (configuration not stated), for which the inhibition was 4.1% (inactive).
The figure for `Cc1ccc(CNS(=O)(=O)CCNC(=O)c2ccccc2)cc1` is 5.7% (inactive); for `CCn1c(O)c(N=NC2=NC(=O)CS2)c2cc(C)ccc21` it is 46.9% (active); for `O=C(c1c(F)cccc1Cl)N1CCN(S(=O)(=O)c2ccc3c(c2)OCCCO3)CC1` it is 5.8% (inactive).
Consider `COC(=O)CCCC1=CC2=C(c3ccccc3)C(=O)C(C)(OC(=O)C3CCCC3)C(=O)C2=CN1c1ccc(OC)cc1` (configuration not stated), for which the inhibition is -154% (inactive).
The figure for `CCOC(=O)N1CCN(c2c(NCCCN3CCCC(C)C3)c(=O)c2=O)CC1` (configuration not stated) is 21.3% (inactive); for `O=C(NCc1ccccc1)C(=O)NCC1OCCN1S(=O)(=O)c1ccc(Br)cc1` (configuration not stated) it is 0.6% (inactive); for `CCOc1ccc(C(c2c(C)[nH][nH]c2=O)c2c(C)[nH][nH]c2=O)cc1OCC` it is 53.9% (active).
The figure for `CC(=O)Nc1ccc(S(=O)(=O)N2CCC(NC(=O)c3ccccc3)CC2)cc1` is 9% (inactive).
The figure for `CN(C)S(=O)(=O)c1cc(C(=O)Nc2ccn(C)n2)c(Cl)cc1Cl` is 19.3% (inactive).
As for `CC(CCn1cccn1)NC(=O)CCc1nnc(CCc2ccccc2)o1` (configuration not stated), the inhibition is 7.6% (inactive).
The figure for `CCc1ccccc1NC(=S)Nc1cc(OC)c(NC(=O)C(C)C)cc1OC` is 22.3% (inactive).
Consider `Cc1ccc(CN2CCCOCCS2(=O)=O)cc1`, for which the inhibition was 13.5% (inactive).
The figure for `O=C(c1cccc(F)c1)N1CCC(O)(c2cccnc2)CC1` is 18.5% (inactive).
The result for `CC(C(=O)Nc1ccccc1-c1ccccc1)N1CCOCC1` (configuration not stated) reads 3.7% (inactive); that for `CCN(C(=O)COc1cccnc1[N+](=O)[O-])C1CCS(=O)(=O)C1` (configuration not stated), 11.8% (inactive).
The figure for `CS(=O)(=O)N(CC(=O)N1CCc2ccccc2C1)c1ccc(Br)cc1` is 6.5% (inactive); for `O=C(CNCc1ccc(Cl)cc1)Nc1cccc(C(=O)O)c1` it is 23% (inactive); for `Cc1cc(N2C(=O)C(=O)/C(=C(/O)c3ccc(Cl)cc3)C2c2cccc(Br)c2)no1` (configuration not stated) it is -138% (inactive).
For the compound `Nc1c(C(=O)c2cccs2)sc2nsc(SCCN3CCCCC3)c12`, the inhibition is 16.8% (inactive).
In the case of `Cc1ccc(N2C(=O)CN=C2Nc2nc(C)cc(C)n2)cc1`, the inhibition is 31.7% (inactive).
The figure for `Cc1ccc(NC(=O)COC(=O)CN2CCSC2=O)cc1F` is 14.3% (inactive); for `c1coc(-c2nc3nc4ccccc4n3nc2-c2ccco2)c1` it is 106% (active).
Turning to `CCN(CC)CCN(C)C(c1ccnc2ccccc12)c1nnnn1-c1ccc2c(c1)OCCO2` (configuration not stated), the inhibition is 7.5% (inactive).
Regarding `COc1ccc(-c2nnco2)cc1OC`, the inhibition is 41.5% (active).
Take `Cc1[nH]n(-c2ccccc2)c(=O)c1CCOC(=O)c1ccc(C(F)(F)F)cc1`: the inhibition was 15.4% (inactive).
As for `COc1ccc(S(=O)(=O)N/N=C\c2ccc(OC)c(COc3ccc(C)cc3[N+](=O)[O-])c2)cc1`, the inhibition is 10.6% (inactive).
The figure for `Cc1ccc2nc(Nc3ncc4c(n3)CC(C)(C)CC4=O)nc(C)c2c1` is -28.2% (inactive); for `CC1CCCC(NC(=O)c2cccc(N3CCCC3=O)c2)C1C` (configuration not stated) it is -12.1% (inactive); for `Cc1cc(C)c(/C=C2\C(=O)Nc3ccccc32)[nH]1` it is 59.5% (active).
In the case of `Cc1ccc(C(=O)OC2CCCN(C)C2)cc1` (configuration not stated), the inhibition is 8.1% (inactive).
Consider `Cc1ccc(S(=O)(=O)NC(C)C(=O)Nc2ccccc2C(=O)N2CCCC2)cc1` (configuration not stated), for which the inhibition is 20.9% (inactive).
Consider `CN(C(=O)COC(=O)CNC(=O)C12CC3CC(CC(C3)C1)C2)c1ccccc1`, for which the inhibition was 2% (inactive).
For `O=C(Cn1cc(-c2nnnn2-c2ccc(Cl)cc2)c(=O)c2ccccc21)c1ccccc1`, the inhibition was 26.2% (inactive).
The result for `C=C(C)Cn1c(C)cc(C)c(S(=O)(=O)c2ccccc2C)c1=O` reads 20.8% (inactive); that for `COc1ccc(Br)cc1/C=N/Nc1ccc(S(=O)(=O)Nc2ccccc2C(=O)O)cc1[N+](=O)[O-]`, 46.4% (active); that for `COc1cc2[nH]c(=S)n(Cc3ccc(C)o3)c(=O)c2cc1OC`, 20% (inactive).
For `COc1ccc(N(CC(=O)Nc2ccc(C)cc2C)S(=O)(=O)c2ccccc2[N+](=O)[O-])c(OC)c1`, the inhibition was 10.2% (inactive).
Regarding `CC1(C)CC(=O)C(N=Nc2ccc(S(=O)(=O)N3CCCCCC3)cc2)=C(O)C1`, the inhibition was 41% (active).
As for `COc1ccc2c(Cl)c(-c3nnco3)sc2c1`, the inhibition is -37.1% (inactive).
The result for `O=C1C=C(NS(=O)(=O)c2ccccc2)C(=O)c2ccccc21` reads 51.3% (active).
Take `CC(=O)c1c(N2CCOCC2)nc(=S)n(-c2cc(C)ccc2C)c1C`: the inhibition was 9.8% (inactive).
In the case of `CC(=O)N1C(=O)/C(=C2\SC(=S)N(NC(=O)c3ccc(O)cc3)C2=O)c2ccccc21`, the inhibition was 53.5% (active).
As to `CCc1[nH]nc(C(=O)N2CCCC(CO)(Cc3ccc(F)cc3F)C2)c1C` (configuration not stated), the inhibition was 3.5% (inactive).
